Source: PubChem BioAssay (EPA / NIEHS)
Activity calls are given as the source filed them. Rule for the calls: active = hit-call score of the fitted dose curve at least 0.9, where 1 is the maximum; inactive = score below 0.9.

Tests used:
[1] = ATG_CRE_CIS: Attagene CIS-FACTORIAL HepG2 Assay for human cAMP Responsive Element (CRE) binding protein 3 (AID 2282926); details: HepG2 CRE cis-reporter, Attagene multiplexed mRNA; actives raise or lower the signal
Outline: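 Human liver HepG2, transient MRTU transfection, 24 h compound exposure. Total RNA → oligo(dT) RT → PCR → 6-FAM primer extension → HpaI cut → CE. Activity called both directions vs DMSO.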

[2] = ATG_CMV_CIS: Attagene CIS-FACTORIAL HepG2 Assay for human CMV (Internal Marker) (AID 2282928); details: HepG2 CMV promoter reporter, transcription factor profiling; actives raise or lower the signal;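 note: endpoint acts as a background internal control marker rather than a target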
Outline: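 HepG2 cells transiently transfected with multiple cis-regulated reporter units; 24 h compound exposure. Reporter mRNA quantified by RT-PCR, 6-FAM primer-extension labeling, HpaI digestion and capillary electrophoresis; bidirectional fitting against DMSO baseline.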

[3] = ATG_DR4_LXR_CIS: Attagene CIS-FACTORIAL HepG2 Assay for human Liver X Receptor (LXR), DR4 submotif (AID 2282929); details: HepG2 Attagene DR4 cis-reporter, mRNA transcription; actives raise or lower the signal
Outline: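 DR4 cis-reporter in HepG2, 24 h exposure. Detection: RT-PCR, 6-FAM labelling, CE fragment analysis. Endpoint fitted bidirectionally, DMSO = baseline.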

[4] = biological target: Aryl hydrocarbon receptor (Homo sapiens) (UniProt P35869); assay: ATG_Ahr_CIS: Attagene CIS-FACTORIAL HepG2 Assay for human Aryl Hydrocarbon Receptor (Ahr) (AID 2282930); details: HepG2 AhR cis-factorial reporter transcription; actives raise or lower the signal
Outline: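 Transient MRTU transfection of HepG2 → 24 h compound exposure → total RNA, oligo(dT) RT → PCR, 6-FAM extension, HpaI cut → CE fluorescence. DMSO = baseline; bidirectional curve fit.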

[5] = ATG_AP_1_CIS: Attagene CIS-FACTORIAL HepG2 Assay for human Activator Protein 1 (AP-1) (AID 2282931); details: HepG2 Attagene cis-factorial AP-1 reporter mRNA; actives raise or lower the signal
Outline: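 Cis-regulated reporter units transiently expressed in HepG2 report endogenous transcription-factor activity. Signal: reporter mRNA at 24 h, via RT-PCR and fluorescent capillary electrophoresis. Endpoint derived by bidirectional fitting, DMSO as negative control.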

[6] = ATG_AP_2_CIS: Attagene CIS-FACTORIAL HepG2 Assay for human Activator Protein 2 (AP-2) (AID 2282932); details: HepG2 AP-2 cis-reporter, Attagene transcription factor profiling; actives raise or lower the signal
Outline: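 HepG2, transient MRTU transfection, cis-regulated reporters; 24 h compound exposure; RNA isolated, RT-PCR, 6-FAM labelling, HpaI digest, CE fluorescence. DMSO = negative control/baseline, bidirectional fit.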

[7] = ATG_BRE_CIS: Attagene CIS-FACTORIAL HepG2 Assay for human Bone Morphogenetic Protein (BMP) Response Element (BRE) (AID 2282933); details: HepG2 BMP response element reporter, Attagene transcription factor profiling; actives raise or lower the signal
Outline: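 Read-out: reporter mRNA induction quantified by RT-PCR and capillary electrophoresis after 24 h chemical exposure of transfected HepG2 cells. Endogenous factor activity on the BMP response element; gain or loss fitted against DMSO baseline.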

[8] = biological target: Retinoic acid receptor alpha (Homo sapiens) (UniProt P10276); assay: ATG_DR5_RAR_CIS: Attagene CIS-FACTORIAL HepG2 Assay for human Retinoic Acid Receptor Alpha (RARE), DR5 submotif (AID 2282934); details: HepG2 Attagene cis-factorial RARE DR5 reporter, mRNA; actives raise or lower the signal;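 for AC50: reporter responds to endogenous RAR alpha beta and gamma in HepG2 not RARA alone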
Outline: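 Transient MRTU transfection of HepG2; 24 h compound treatment; TriZol RNA, oligo(dT) RT, PCR, FAM labelling, capillary electrophoresis. Bidirectional fit vs DMSO. Endogenous TF activity at DR5 RARE.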

[9] = biological target: Transcription factor E2F1 (Homo sapiens) (UniProt Q01094); assay: ATG_E2F_CIS: Attagene CIS-FACTORIAL HepG2 Assay for human E2F Transcription Factor 1 (AID 2282935); details: HepG2 Attagene cis-reporter, E2F reporter RNA transcripts; actives raise or lower the signal
Outline: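 Cis-element reporter mRNA induction in transiently transfected HepG2, 24 h exposure. Activity fitted in both directions relative to DMSO negative control.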

[10] = biological target: CCAAT/enhancer-binding protein beta (Homo sapiens) (UniProt P17676); assay: ATG_C_EBP_CIS: Attagene CIS-FACTORIAL HepG2 Assay for human CCAAT/Enhancer Binding Protein (C/EBP) beta (AID 2282927); details: HepG2 Attagene cis-factorial transcription factor reporter; actives raise or lower the signal
Outline: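 Endogenous transcription factor activity in human liver HepG2 cells is inferred from induction of a CEBPB-linked reporter mRNA. Exposure lasts 24 h; activity is fitted in both directions relative to DMSO.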

Measured: AC50

Chain of Aryl hydrocarbon receptor (Homo sapiens) (P35869 whole entry, looked up): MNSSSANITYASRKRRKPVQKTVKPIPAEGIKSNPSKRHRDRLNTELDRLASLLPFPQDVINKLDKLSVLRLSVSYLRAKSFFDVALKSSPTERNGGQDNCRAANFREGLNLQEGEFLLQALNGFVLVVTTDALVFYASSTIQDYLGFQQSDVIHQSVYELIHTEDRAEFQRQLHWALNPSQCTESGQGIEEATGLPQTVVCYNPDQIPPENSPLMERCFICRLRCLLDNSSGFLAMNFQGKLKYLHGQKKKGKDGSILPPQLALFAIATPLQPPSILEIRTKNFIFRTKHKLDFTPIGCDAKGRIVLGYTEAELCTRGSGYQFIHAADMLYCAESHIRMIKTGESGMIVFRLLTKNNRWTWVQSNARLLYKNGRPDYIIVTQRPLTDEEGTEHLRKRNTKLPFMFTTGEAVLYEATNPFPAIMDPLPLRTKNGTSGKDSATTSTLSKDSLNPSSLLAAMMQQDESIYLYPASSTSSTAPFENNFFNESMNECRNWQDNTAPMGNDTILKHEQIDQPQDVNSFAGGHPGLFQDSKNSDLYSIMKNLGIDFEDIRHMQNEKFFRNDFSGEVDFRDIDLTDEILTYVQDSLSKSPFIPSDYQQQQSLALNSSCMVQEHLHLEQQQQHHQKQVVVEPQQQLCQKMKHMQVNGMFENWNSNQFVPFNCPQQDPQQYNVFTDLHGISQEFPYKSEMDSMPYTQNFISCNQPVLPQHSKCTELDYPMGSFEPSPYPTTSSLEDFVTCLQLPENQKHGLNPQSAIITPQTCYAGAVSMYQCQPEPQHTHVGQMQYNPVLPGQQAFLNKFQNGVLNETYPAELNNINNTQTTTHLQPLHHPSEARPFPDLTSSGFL
Chain of CCAAT/enhancer-binding protein beta (Homo sapiens) (P17676 whole entry, looked up): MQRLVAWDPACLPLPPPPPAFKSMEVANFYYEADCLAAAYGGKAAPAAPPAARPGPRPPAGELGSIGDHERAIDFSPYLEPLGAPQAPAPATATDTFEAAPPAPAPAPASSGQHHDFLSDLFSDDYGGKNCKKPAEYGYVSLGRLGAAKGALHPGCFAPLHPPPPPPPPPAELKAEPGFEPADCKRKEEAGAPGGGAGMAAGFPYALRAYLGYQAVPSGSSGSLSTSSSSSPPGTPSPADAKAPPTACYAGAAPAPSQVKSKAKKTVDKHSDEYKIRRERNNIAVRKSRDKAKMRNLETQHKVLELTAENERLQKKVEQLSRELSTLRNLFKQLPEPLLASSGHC
Chain of Retinoic acid receptor alpha (Homo sapiens) (P10276 whole entry, looked up): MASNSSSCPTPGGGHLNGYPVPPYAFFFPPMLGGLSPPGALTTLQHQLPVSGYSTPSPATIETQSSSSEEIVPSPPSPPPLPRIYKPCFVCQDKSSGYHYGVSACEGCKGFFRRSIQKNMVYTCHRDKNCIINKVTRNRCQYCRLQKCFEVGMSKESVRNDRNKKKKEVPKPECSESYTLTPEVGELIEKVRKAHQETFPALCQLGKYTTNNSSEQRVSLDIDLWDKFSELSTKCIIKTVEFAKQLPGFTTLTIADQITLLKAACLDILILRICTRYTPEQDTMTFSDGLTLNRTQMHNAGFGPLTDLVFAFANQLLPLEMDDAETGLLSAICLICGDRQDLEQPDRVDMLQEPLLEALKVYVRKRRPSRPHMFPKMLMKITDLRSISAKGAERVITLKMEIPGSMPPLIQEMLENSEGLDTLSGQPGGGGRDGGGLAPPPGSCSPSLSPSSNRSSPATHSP
Chain of Transcription factor E2F1 (Homo sapiens) (Q01094 whole entry, looked up): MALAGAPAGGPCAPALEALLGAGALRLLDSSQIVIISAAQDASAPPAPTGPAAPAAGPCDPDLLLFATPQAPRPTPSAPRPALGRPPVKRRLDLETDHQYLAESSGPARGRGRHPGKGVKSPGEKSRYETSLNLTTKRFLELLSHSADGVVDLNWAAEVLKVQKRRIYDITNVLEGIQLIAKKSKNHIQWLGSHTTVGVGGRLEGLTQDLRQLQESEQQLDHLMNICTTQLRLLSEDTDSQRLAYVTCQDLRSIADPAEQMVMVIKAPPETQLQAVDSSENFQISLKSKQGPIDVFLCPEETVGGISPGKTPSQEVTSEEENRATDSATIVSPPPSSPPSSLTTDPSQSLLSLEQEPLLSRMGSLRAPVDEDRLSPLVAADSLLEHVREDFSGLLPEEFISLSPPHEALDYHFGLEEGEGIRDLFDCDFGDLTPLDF

C=C(C)CCO
inactive: [1] | [2] | [3] | [4] | [5] | [6] | [7] | [8] | [9]

Cc1ccccc1C
inactive: [1] | [2] | [3] | [4] | [5] | [6] | [7] | [8] | [9]

CCCNC(=O)NS(=O)(=O)c1ccc(Cl)cc1
inactive: [1] | [2] | [3] | [4] | [5] | [6] | [7] | [8] | [9]

Cc1ccc(C(C)c2ccc(C)c(C)c2)cc1C
active: [2] 40.9 µM | [3] 117 µM | [5] 48.7 µM
inactive: [1] | [4] | [6] | [7] | [8] | [9]

CC(=O)OCc1ccco1
inactive: [1] | [2] | [3] | [4] | [5] | [6] | [7] | [8] | [9]

CC1(C)[C@H]2CC[C@]1(C)C(=O)C2
inactive: [1] | [10] | [3] | [4] | [5] | [7] | [8]

CC(=O)NS(=O)(=O)c1ccc(N)cc1
inactive: [1] | [3] | [4] | [5] | [6] | [7] | [8]

C=CC=CC=CCCCCC
inactive: [1] | [2] | [3] | [4] | [5] | [6] | [7] | [9]

O=C1CCCCCN1SSN1CCCCCC1=O
inactive: [2] | [3] | [4] | [5] | [6] | [7] | [8] | [9]
active: [1] 147 µM

COc1ccc(C(Cl)=C(c2ccc(OC)cc2)c2ccc(OC)cc2)cc1
inactive: [1] | [2] | [3] | [4] | [5] | [6] | [7] | [8]

O=C(C=Cc1ccccc1)OCc1ccccc1
inactive: [1] | [10] | [3] | [4] | [5] | [7] | [8] | [9]

O=S(=O)(O)c1cc(S(=O)(=O)O)c2ccc3c(S(=O)(=O)O)cc(S(=O)(=O)O)c4ccc1c2c43
inactive: [1] | [2] | [3] | [4] | [5] | [6] | [7] | [8]

C=CC(=O)OCCC(=O)O
inactive: [1] | [2] | [3] | [4] | [6] | [7] | [8] | [9]

CCCc1ccc(OC)cc1
inactive: [1] | [2] | [3] | [4] | [5] | [6] | [7] | [8] | [9]

CCOC(=O)[C@H](C)O
inactive: [1] | [3] | [4] | [5] | [6] | [7] | [8] | [9]

O=C1OC(=O)c2cc(Oc3ccc4c(c3)C(=O)OC4=O)ccc21
inactive: [1] | [10] | [3] | [4] | [5] | [7] | [8] | [9]

CCCCCCCCCCCCCCCC[n+]1ccccc1
inactive: [4] | [7] | [9]
active: [1] 0.873 µM | [10] 0.852 µM | [3] 8.64 µM | [5] 20.4 µM | [8] 7.8 µM

CCOc1nc(F)cc2nc(S(=O)(=O)Nc3c(Cl)cccc3C(=O)OC)nn12
inactive: [1] | [10] | [3] | [4] | [5] | [7] | [8] | [9]

c1ccc2c(c1)ccc1ncccc12
inactive: [1] | [3] | [5] | [9]
active: [2] 19.2 µM | [4] 7.77 µM | [6] 178 µM | [7] 76.4 µM | [8] 58 µM

Nc1ccc(-c2ccc(F)cc2)cc1
inactive: [1] | [2] | [3] | [4] | [5] | [6] | [7] | [8] | [9]

CC1OC1C1CCC2(C)OC2C1 (configuration not stated)
inactive: [1] | [2] | [3] | [4] | [6] | [7] | [8] | [9]

CC=C1CC2C=CC1C2 (configuration not stated)
inactive: [1] | [2] | [4] | [6] | [7] | [8] | [9]
active: [3] 26.5 µM | [5] 67.1 µM

CCOC(=O)Cc1cccc2ccccc12
inactive: [1] | [2] | [3] | [4] | [5] | [6] | [7] | [9]
active: [8] 39.5 µM

O=C(OCC1CCC2OC2C1)C1CCC2OC2C1 (configuration not stated)
inactive: [1] | [2] | [3] | [4] | [5] | [6] | [7] | [8] | [9]

CC(=O)OC(C)C
inactive: [1] | [2] | [3] | [4] | [5] | [7] | [8] | [9]

O=C1c2cccc(O)c2C(=O)c2c(O)cc(CO)cc21
inactive: [1] | [10] | [3] | [4] | [6] | [7] | [9]

O=C(C(Cl)Cl)N1CCOC12CCCCC2
active: [3] 12 µM | [5] 69.1 µM
inactive: [1] | [2] | [4] | [7] | [9]

C=C[C@](C)(O)CC[C@@H]1[C@@]2(C)CCCC(C)(C)[C@@H]2CC[C@@]1(C)O
inactive: [1] | [2] | [3] | [4] | [5] | [6] | [7] | [8] | [9]

CC(=O)OCC(=O)[C@@]12N=C(C)O[C@@H]1C[C@H]1[C@@H]3CCC4=CC(=O)C=C[C@]4(C)[C@H]3[C@@H](O)C[C@@]12C
inactive: [1] | [2] | [3] | [4] | [6] | [7] | [9]
active: [8] 27.5 µM

C=C1C2CCC(C2)C1(C)C (configuration not stated)
inactive: [1] | [2] | [3] | [4] | [5] | [6] | [7] | [8]

O=CC1CC1
inactive: [1] | [3] | [5] | [6] | [7] | [8] | [9]
active: [4] 0.119 µM

C=COCCCC
inactive: [1] | [10] | [3] | [4] | [5] | [7] | [8] | [9]

CC(=O)Nc1ccc2c(c1)Cc1cc(NC(C)=O)ccc1-2
inactive: [1] | [2] | [3] | [4] | [5] | [7] | [8] | [9]

O=C1C=CC(=O)O1
inactive: [1] | [2] | [3] | [4] | [6] | [7] | [8] | [9]

O=S1(=O)OC(c2ccc(O)cc2)(c2ccc(O)cc2)c2ccccc21
active: [4] 34.9 µM
inactive: [1] | [2] | [3] | [5] | [6] | [7] | [8] | [9]

CCCCCCCCCCCCCCCCCC#N
inactive: [1] | [2] | [3] | [4] | [5] | [6] | [7] | [9]

CC/C=C\CCOC(=O)CCCCC
inactive: [1] | [2] | [3] | [4] | [5] | [6] | [7] | [8] | [9]

CC(=O)Nc1nnc(S(N)(=O)=O)s1
inactive: [1] | [10] | [3] | [4] | [6] | [7] | [8]

Cc1ccc(OC(=O)CC(C)C)cc1
inactive: [1] | [2] | [3] | [4] | [5] | [6] | [7] | [8] | [9]

COCCCOCCCOC
inactive: [1] | [2] | [3] | [4] | [5] | [6] | [7] | [8] | [9]
